{
  "source": "PubChem BioAssay (NCATS)",
  "note": "Results filed as inconclusive are left out. Active and inactive are the calls of the source. Calls come from the whole dose curve; as a rule, active = well fitted cell-killing curve with a large enough effect; inconclusive = small, poorly fitted or top-dose-only effect; inactive = no such curve, though single readings can be large or run the other way. Potency is the fitted concentration of half-maximal effect.",
  "data": [
    {"test": "Quantitative High-Throughput drug screen in 47 multiple myeloma cell lines against the NCATS MIPE library collection: NCIH929_DSMZ cell viability assay (AID 1918978); note: nearly all actives have a fitted effect of over 35% in size", "conditions": "NCI-H929 myeloma viability, CellTiter-Glo ATP, 48 h; series mostly up to 45.8 µM", "summary_of_the_method": "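qHTS format: cells plated (500/well), pin-dosed with MIPE 4.0 compounds, kept 48 h at 37 °C. Readout was CellTiter-Glo luminescence, median RLU.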", "values": [
      {"smiles": "NC(=O)C1CCCc2c1[nH]c1ccc(Cl)cc21", "note": "(stereo not given)", "Potency": "inactive"},
      {"smiles": "Nc1ncnc2nc(-c3ccc(N4CCOCC4)nc3)cc(-c3cccc(Br)c3)c12", "Potency": "14.8 µM (active)"},
      {"smiles": "CNC(=O)c1ccc(C)c(-n2c(C)cc(OCc3ccc(F)cc3F)c(Br)c2=O)c1", "Potency": "5.9 µM (active)"},
      {"smiles": "COc1ccccc1[C@H](c1cccc2ccccc12)[C@@](C)(C#N)C(=O)N1CCC(c2cccc(C(F)(F)F)c2)CC1", "Potency": "3.72 µM (active)"},
      {"smiles": "COc1cc(F)c(F)c(Nc2ccc(I)cc2F)c1NS(=O)(=O)C1(C[C@H](O)CO)CC1", "Potency": "18.7 µM (active)"},
      {"smiles": "N#Cc1ccc(C(c2ccc(C#N)cc2)n2cncn2)cc1", "Potency": "inactive"},
      {"smiles": "CC(C)(Sc1ccc(CCN(CCCCC2CCCCC2)C(=O)NC2CCCCC2)cc1)C(=O)O", "Potency": "inactive"},
      {"smiles": "NC[C@H](O)c1ccc(O)c(O)c1", "Potency": "inactive"},
      {"smiles": "O=C1CCC(N2C(=O)c3ccccc3C2=O)C(=O)N1", "note": "(stereo not given)", "Potency": "inactive"},
      {"smiles": "Cc1cc2c(C(C)C)c(O)c(O)c(C=O)c2c(O)c1-c1c(C)cc2c(C(C)C)c(O)c(O)c(C=O)c2c1O", "Potency": "9.35 µM (active)"},
      {"smiles": "Cc1cc2c(F)c(Oc3ncnn4cc(OC[C@@H](C)O)c(C)c34)ccc2[nH]1", "Potency": "18.7 µM (active)"},
      {"smiles": "Clc1ccc(Nc2nnc(Cc3ccncc3)c3ccccc23)cc1", "Potency": "11.8 µM (active)"},
      {"smiles": "CCn1c(-c2nonc2N)nc2cnc(Oc3cccc(NC(=O)c4ccc(OCCN5CCOCC5)cc4)c3)cc21", "Potency": "9.35 µM (active)"},
      {"smiles": "O=C1CCCC2=C1C(c1[nH]ncc1Cl)N=C(Nc1nc3ccccc3o1)N2", "note": "(stereo not given)", "Potency": "5.9 µM (active)"},
      {"smiles": "Cc1ccc(N(CC2=NCCN2)c2cccc(O)c2)cc1", "Potency": "inactive"},
      {"smiles": "Cn1cc(-c2ccc3nnc(C(F)(F)c4ccc5ncccc5c4)n3n2)cn1", "Potency": "inactive"},
      {"smiles": "NCCCC(N)(C(=O)O)C(F)F", "note": "(stereo not given)", "Potency": "0.0526 µM (active)"},
      {"smiles": "COc1nc(-c2ccc3c(c2)OCO3)n(-c2ccc(NC(=O)CSc3ccccc3)cc2)n1", "Potency": "inactive"},
      {"smiles": "O=c1ncn2nc(Sc3ccc(F)cc3F)ccc2c1-c1c(Cl)cccc1Cl", "Potency": "18.7 µM (active)"},
      {"smiles": "CC(C)(C)OC(=O)CN(Cc1ccc(Cl)cc1)Cc1ccc([N+](=O)[O-])s1", "Potency": "inactive"},
      {"smiles": "Cc1c(CCOc2ccc(C(=O)O)cc2)c2cc(Cl)ccc2n1C(c1ccccc1)c1ccccc1", "Potency": "inactive"},
      {"smiles": "CCCn1c(=O)c2[nH]c(C34CC5CC3C[C@@H](C5)C4)nc2n(CCC)c1=O", "Potency": "inactive"},
      {"smiles": "Cc1cc(SCc2sc(-c3ccc(C(F)(F)F)cc3)nc2C)ccc1OCC(=O)O", "Potency": "inactive"},
      {"smiles": "CCC(=O)N[C@H]1CC[C@H](C(=O)N(C)c2ccc(-c3nc4ccccc4o3)cc2)C1", "Potency": "2.96 µM (active)"},
      {"smiles": "O=C(Nc1ccc(F)c(C(F)(F)F)c1)Nc1nnc(-c2ccncc2)s1", "Potency": "2.64 µM (active)"}
    ]}
  ]
}
